Out of some 5,500 compounds screened, about 2,000 (36%) were called active. Roughly 18% stayed inconclusive and do not appear here. Cut-off read from the data, not from the text of the source: active = normalized growth mostly below about 0.91 (no sharp cut-off); inconclusive = no clear call, values can overlap the other calls; inactive = mostly above about 0.92. This is one part of the list.
Assay: chemical genetic growth profiling, strain panel (AID 1159580);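 note: tested at 20 µM; growth read once vehicle control cultures reached saturation at 30 °C; 1 = growth at the plate median or of vehicle wells; lower values mean less growth of the strain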
Settings: S. cerevisiae deletion strains, growth OD
[1] = locus YAL040C, strain CLN3, hits give low values
[2] = locus YDR363W, strain ESC2, hits give low values
[3] = locus YER002W, strain NOP16, hits give low values
[4] = locus YNL175C, strain NOP13, hits give low values
[5] = locus YNL197C, strain WHI3, hits give low values
[6] = locus YNL224C, strain SQS1, hits give low values
[7] = locus YOR083W, strain WHI5 (second series), hits give low values

Measured: normalized growth

O=C(O)[C@H]1NCCC[C@H]1C(=O)O
inactive: [1] 1.06 | locus YCL061C, strain MRC1 (second series), hits give low values 0.986 | locus YDR150W, strain NUM1, hits give low values 1.01 | [2] 0.991 | [3] 0.993 | locus YMR263W, strain SAP30, hits give low values 0.99 | locus YMR307W, strain GAS1, hits give low values 0.991 | locus YNL128W, strain TEP1, hits give low values 0.994 | [4] 1 | [5] 0.982 | [6] 0.999 | [7] 0.984 | locus YPL055C, strain LGE1, hits give low values 1 | locus YPL241C, strain CIN2, hits give low values 0.996

N[C@@H](CS(=O)O)C(=O)O
inactive: [1] 0.98 | [2] 1.01 | [3] 0.98 | locus YGR078C, strain PAC10, hits give low values 1.01 | locus YGR229C, strain SMI1, hits give low values 0.954 | [4] 0.987 | [5] 1.02 | [6] 1.02 | [7] 1.02

C=C1CC2C3C=C(C)C4=CC(=O)CC[C@]4(C)C3CC[C@]2(C)[C@@]1(OC(C)=O)C(C)=O (stereo partly specified)
inactive: locus YHR030C, strain SLT2, hits give low values 0.955 | locus YHR079C, strain IRE1, hits give low values 0.933 | locus YJL095W, strain BCK1, hits give low values 0.955 | locus YJR066W, strain TOR1, hits give low values 0.922 | locus YLR113W, strain HOG1, hits give low values 0.92 | locus YNL183C, strain NPR1, hits give low values 0.876 | locus YOR231W, strain MKK1, hits give low values 0.955 | locus YPL256C, strain CLN2, hits give low values 0.916

Source: PubChem BioAssay AID1159580 (chemical genetic matrix, 2015)
